The source made the active and inactive calls. Unless noted, how the calls were made is not given here.

The nature of experiment [1]: compounds binding Alexa647 anti-His antibody – biochemical, small-molecule microarray, 635 nm fluorescence, artefact control for SMM control protein annotation, primary screen (AID 1128).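 Further: score merges feature fluorescence with signal-to-noise for each printed compound spot.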 The following applies: higher = more signal.
Experiment [2] has as its system Human papillomavirus type 1a E7 protein (residues 1-88). The experiment can be described thus: HPV1a E7 small-molecule binders, primary screen, biochemical, small-molecule microarray, residues 1-88, 635 nm (AID 1129). Particulars: small-molecule microarray binding, fluorescence 635 nm; higher = more signal.
Experiment [3] addresses Focal adhesion kinase 1 (Homo sapiens) (UniProt Q05397). The experiment can be described thus: PTK2 protein binding on printed compound slides – biochemical, small-molecule microarray, 635/667 nm fluorescence, BSA, DTT, primary screen (AID 1130).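 Further: composite of spot emission at 667 nm and signal to noise over triplicate slides.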 The following applies: 635 nm fluorescence, higher = more signal.
Experiment [4] deals with Fibrinogen (Alexa647-labelled). The experiment can be described thus: Alexa647-fibrinogen binding to printed small molecules – biochemical, small-molecule microarray, 635/667 nm fluorescence, artefact control for SMM control-protein annotation, profiling panel (AID 1131).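 Further: z-score merges 667 nm fluorescence with per-spot signal-to-noise over triplicate slides.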 Particulars: fibrinogen-A647 binding fluorescence, higher = more signal.
Experiment [5] has as its target Follistatin (Homo sapiens) (UniProt P19883). Briefly: FST protein binding to printed compounds – biochemical, small-molecule microarray, 635/667 nm fluorescence, primary screen (AID 1132). Particulars: 635 nm fluorescence, higher = more signal.
The target in experiment [6] is Fibroblast growth factor 2 (Homo sapiens) (UniProt P09038). Briefly: basic fibroblast growth factor binding to printed compounds – biochemical, small-molecule microarray, 635/667 nm fluorescence, primary screen (AID 1133). The following applies: FGF2, fluorescence 635/667, higher = more signal.
Chain of Fibroblast growth factor 2 (Homo sapiens) (P09038 whole entry, looked up): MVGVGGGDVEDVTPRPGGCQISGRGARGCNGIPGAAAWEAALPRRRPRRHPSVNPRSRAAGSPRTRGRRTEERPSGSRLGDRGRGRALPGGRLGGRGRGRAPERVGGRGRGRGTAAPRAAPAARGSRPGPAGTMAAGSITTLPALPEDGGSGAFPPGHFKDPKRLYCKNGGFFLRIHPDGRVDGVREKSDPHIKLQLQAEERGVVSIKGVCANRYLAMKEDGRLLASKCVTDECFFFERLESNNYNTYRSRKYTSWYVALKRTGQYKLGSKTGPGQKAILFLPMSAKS
Experiment [7] in a line: JC-1 mitochondrial potential readout, lung cancer cells – cell-based, A549, JC-1 fluorescence, basal, 24 h, 100 nL, profiling panel (AID 1138).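 Further: A549 lung adenocarcinoma cells under basal conditions with no added stimulus; test concentration not given here.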 The following applies: higher = more signal.
Experiment [8] concerns Lefty1. Briefly: Lefty1 protein binding to printed compounds – biochemical, small-molecule microarray, 635/667 nm fluorescence, primary screen (AID 1139). The following applies: fluorescence 635/667, higher = more signal.
Experiment [9] has as its system wheat germ agglutinin (Triticum aestivum), Alexa647-labelled. Briefly: Alexa647-WGA lectin binding to printed small molecules – biochemical, small-molecule microarray, 635/667 nm fluorescence, artefact control for SMM control-protein annotation, profiling panel (AID 1140).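 Further: score merges 667 nm feature emission with signal to noise over triplicate slides.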 Particulars: WGA-A647 binding, 635 nm fluorescence, higher = more signal.
Experiment [10] has as its target Luciferin 4-monooxygenase (Photinus pyralis) (UniProt P08659). The experiment can be described thus: inhibition of purified Photinus pyralis luciferase – biochemical, luminescence, purified enzyme, 2006 set, primary screen (AID 1141).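 Further: cell-free assay with purified firefly luciferase at 100 ng per well in PBS; test concentration not given here.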 The following applies: purified firefly luciferase, SteadyGlo luminescence, 30 min; higher = more signal, called active from +8 up or from −8 down.

Experiment [11] has as its system Wnt5a (protein binding on small-molecule microarray). Briefly: small molecules binding Wnt5a protein – biophysical, small-molecule microarray, 635/667 nm fluorescence, primary screen (AID 1142).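 Further: fluorescence read at 667 nm with signal to noise per printed feature.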 The following applies: 635 nm fluorescence, higher = more signal.
A short description of experiment [12]: ATP-based viability of Huh7 replicon cells – cell-based, CellTiter-Glo luminescence, basal, 48 h, cytotoxicity control for HCV replication inhibitor project, primary screen (AID 1143).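 Further: Huh7 hepatoma cells carrying a hepatitis C replication reporter with no stimulus; test concentration not given here.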 The following applies: higher = more signal, called active from +8 up or from −8 down. For orientation: Replicon systems follow genome replication, usually without infectious particles.

The nature of experiment [13]: Pseudomonas biofilm growth suppression – PAO1 strain, BacTiter-Glo luminescence, LB-PBS, primary screen (AID 1144). Particulars: P. aeruginosa PAO1 biofilm, 12 h, higher = more signal.
A short description of experiment [14]: basal CRE-LacZ reporter activity in PC12 – cell-based, unstimulated, primary screen (AID 1145). The following applies: no forskolin, luminescence, 4.5 h, higher = more signal, called active from +8 up or from −8 down.
A short description of experiment [15]: forskolin-driven CRE-LacZ activity in PC12 – cell-based, CRE-LacZ reporter, forskolin-stimulated, primary screen (AID 1146).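 Further: PC12 cells with 6xCRE LacZ reporter stimulated by forskolin 10 µM; beta-galactosidase reporter signal reflecting CREB driven transcription.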 The following applies: luminescence, 4.5 h, higher = more signal, called active from +8 up or from −8 down.
Experiment [16] concerns the target Streptavidin (Streptomyces avidinii) (UniProt P22629). Briefly: compounds binding control protein streptavidin – biophysical, small-molecule microarray, 635/667 nm fluorescence, artefact control for SMM compound annotation, primary screen (AID 1147).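 Further: signal reflects streptavidin binding to arrayed compounds as a control protein.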 Particulars: higher = more signal.
Experiment [17] is described as follows: probe aInhba binding on compound microarray – biochemical, small-molecule microarray, 635/667 nm fluorescence, primary screen (AID 1148).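 Further: score merges 667nm spot fluorescence with signal-to-noise for antibody binding to printed compounds.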 Particulars: higher = more signal.
Experiment [18] has as its target Torsin-1A (Homo sapiens) (UniProt O14656). Briefly: TOR1A wild-type binding on microarray – cell lysate, small-molecule microarray, lysate, 635/667 nm, primary screen (AID 1149). Particulars: COS7 hTOR1A-WT lysate, 635 nm fluorescence, higher = more signal.
Experiment [19] shares this target. The experiment can be described thus: torsin A mutant lysate binding on microarrays – cell lysate, small-molecule microarray, COS7 lysate, 635/667 nm fluorescence, primary screen (AID 1150).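 Further: score pools 667 nm emission and signal to noise measuring lysate protein binding.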 Particulars: COS7 hTOR1A mutant lysate, 635 nm fluorescence, higher = more signal.
In experiment [20] the test system is Sonic hedgehog protein (Shh). The experiment can be described thus: Sonic hedgehog microarray binding compounds – biochemical, small-molecule microarray, 635/667 nm fluorescence, primary screen (AID 1151).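 Further: Shh protein binding to compounds spotted on small-molecule microarray slides; score combines spot fluorescence intensity with signal-to-noise across triplicate slides.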 Particulars: 635 nm fluorescence, higher = more signal.

Chain of Torsin-1A (Homo sapiens) (O14656 whole entry, looked up): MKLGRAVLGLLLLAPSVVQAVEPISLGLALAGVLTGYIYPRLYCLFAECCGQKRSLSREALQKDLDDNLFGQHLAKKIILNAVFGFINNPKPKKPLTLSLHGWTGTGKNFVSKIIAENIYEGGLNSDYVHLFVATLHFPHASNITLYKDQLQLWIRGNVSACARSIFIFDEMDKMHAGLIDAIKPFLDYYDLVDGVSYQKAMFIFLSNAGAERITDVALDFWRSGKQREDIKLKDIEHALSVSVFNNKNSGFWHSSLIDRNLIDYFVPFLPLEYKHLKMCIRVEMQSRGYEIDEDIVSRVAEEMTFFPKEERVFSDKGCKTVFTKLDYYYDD
Chain of Streptavidin (Streptomyces avidinii) (P22629 whole entry, looked up): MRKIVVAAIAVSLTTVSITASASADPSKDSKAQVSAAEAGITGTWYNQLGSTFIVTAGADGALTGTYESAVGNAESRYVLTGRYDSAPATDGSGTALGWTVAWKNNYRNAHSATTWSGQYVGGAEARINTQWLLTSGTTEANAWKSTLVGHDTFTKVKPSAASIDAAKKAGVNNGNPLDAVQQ
Chain of Luciferin 4-monooxygenase (Photinus pyralis) (P08659 whole entry, looked up): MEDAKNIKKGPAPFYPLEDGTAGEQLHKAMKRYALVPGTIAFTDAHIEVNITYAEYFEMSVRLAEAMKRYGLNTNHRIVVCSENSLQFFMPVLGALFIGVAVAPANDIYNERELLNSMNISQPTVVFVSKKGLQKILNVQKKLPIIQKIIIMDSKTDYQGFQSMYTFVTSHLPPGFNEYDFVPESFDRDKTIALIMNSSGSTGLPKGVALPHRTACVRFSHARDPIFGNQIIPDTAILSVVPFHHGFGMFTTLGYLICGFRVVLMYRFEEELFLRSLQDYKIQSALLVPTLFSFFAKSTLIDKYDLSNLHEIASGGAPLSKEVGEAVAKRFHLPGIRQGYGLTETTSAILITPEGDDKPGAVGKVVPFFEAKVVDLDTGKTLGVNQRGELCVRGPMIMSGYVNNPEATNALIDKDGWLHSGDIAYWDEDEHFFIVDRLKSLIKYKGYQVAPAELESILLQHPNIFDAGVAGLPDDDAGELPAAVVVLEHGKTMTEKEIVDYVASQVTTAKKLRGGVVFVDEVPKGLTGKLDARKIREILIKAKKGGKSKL
Chain of Follistatin (Homo sapiens) (P19883 whole entry, looked up): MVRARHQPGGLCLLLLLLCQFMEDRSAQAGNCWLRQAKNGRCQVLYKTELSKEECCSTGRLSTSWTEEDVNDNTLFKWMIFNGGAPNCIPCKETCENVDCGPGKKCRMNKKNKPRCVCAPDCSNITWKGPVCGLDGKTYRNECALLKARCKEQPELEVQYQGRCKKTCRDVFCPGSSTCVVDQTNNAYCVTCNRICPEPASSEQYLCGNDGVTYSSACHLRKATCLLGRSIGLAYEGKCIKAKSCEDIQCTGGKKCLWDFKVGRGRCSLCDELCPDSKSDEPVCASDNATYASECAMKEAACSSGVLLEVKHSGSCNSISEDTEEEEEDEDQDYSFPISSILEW
Chain of Focal adhesion kinase 1 (Homo sapiens) (Q05397 whole entry, looked up): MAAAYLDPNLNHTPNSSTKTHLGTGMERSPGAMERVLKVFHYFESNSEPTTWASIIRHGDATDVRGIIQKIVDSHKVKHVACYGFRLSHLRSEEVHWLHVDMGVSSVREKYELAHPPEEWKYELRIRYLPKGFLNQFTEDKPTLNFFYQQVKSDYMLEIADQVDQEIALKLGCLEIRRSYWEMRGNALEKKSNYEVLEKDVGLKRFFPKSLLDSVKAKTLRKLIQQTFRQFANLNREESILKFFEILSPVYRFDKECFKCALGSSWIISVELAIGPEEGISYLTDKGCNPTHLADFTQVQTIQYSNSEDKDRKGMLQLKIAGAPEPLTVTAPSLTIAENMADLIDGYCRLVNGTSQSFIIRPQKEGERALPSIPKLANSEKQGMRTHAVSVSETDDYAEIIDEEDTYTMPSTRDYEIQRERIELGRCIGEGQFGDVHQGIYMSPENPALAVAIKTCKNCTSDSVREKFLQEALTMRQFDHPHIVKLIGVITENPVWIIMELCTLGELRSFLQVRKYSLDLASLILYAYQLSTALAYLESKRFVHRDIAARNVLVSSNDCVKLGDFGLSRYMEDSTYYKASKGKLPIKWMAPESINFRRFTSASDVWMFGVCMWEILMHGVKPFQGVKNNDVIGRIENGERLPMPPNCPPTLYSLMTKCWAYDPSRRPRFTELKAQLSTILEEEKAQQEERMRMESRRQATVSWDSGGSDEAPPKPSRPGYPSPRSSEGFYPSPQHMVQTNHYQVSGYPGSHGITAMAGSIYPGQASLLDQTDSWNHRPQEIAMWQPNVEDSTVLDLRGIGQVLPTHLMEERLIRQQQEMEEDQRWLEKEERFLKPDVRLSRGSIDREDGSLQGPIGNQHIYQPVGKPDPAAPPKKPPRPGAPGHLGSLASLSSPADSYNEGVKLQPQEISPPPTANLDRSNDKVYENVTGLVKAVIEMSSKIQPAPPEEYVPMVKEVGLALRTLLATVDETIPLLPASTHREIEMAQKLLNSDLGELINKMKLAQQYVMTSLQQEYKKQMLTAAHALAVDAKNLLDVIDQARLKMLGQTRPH

For `O=C/C=C/c1ccc2c(c1)OCO2`, the composite z-score is 1.33 in experiment [1]; 0.128 in experiment [2]; 0.247 in experiment [3]; -0.696 in experiment [4]; 0.952 in [5]; 0.398 in [6]. Further, the composite z-score in [8] is 0.401; in experiment [9], -0.273; in experiment [11], 0.0218; in experiment [16], -0.142; in experiment [17], -0.0509; in experiment [18] it was 0.219. Also, the figures for the composite z-score in [19] and in experiment [20] were 0.0622 and 0.504, respectively. Besides, the z-score in [7] was 0.231; in experiment [10], -1.04 (inactive); in [12], -1.95 (inactive); in experiment [13], -1.39 (inactive); in experiment [14], -0.491 (inactive); in experiment [15], 0.106 (inactive).

As for `CCCCC=C[C@@H](NC(=O)c1cccs1)c1ccccc1`, the composite z-score was 0.813 in experiment [1]; 0.837 in experiment [2]; 0.351 in [3]; 0.983 in experiment [4]; -0.145 in [5]; 0.067 in experiment [6]. The composite z-score in experiment [8] is -0.389; in [9] it was 1.13; in experiment [11] it was 0.0001; in [16], 0.801; in experiment [17] it was 0.261; in experiment [18], 0.0798. The results for the composite z-score in experiment [19] and in experiment [20] were 0.454 and -0.216, respectively. The z-score is 0.679 in experiment [7]; 0.969 (inactive) in experiment [10]; -2.49 (inactive) in experiment [12]; 0.15 (inactive) in experiment [13]; -0.951 (inactive) in [14]; -0.548 (inactive) in experiment [15].

With `CCCN1C(=O)[C@]2(COC(c3ccc(OCCCO)cc3)=N2)Cc2ccccc21`, the composite z-score in experiment [1] was 2.63; in experiment [2], 1.23; in experiment [3], 0.473; in experiment [4], 0.551; in experiment [5] it was 1.35; in [6], 1.26. In addition, the composite z-score was -0.222 in experiment [8]; 0.974 in experiment [9]; 0.526 in experiment [11]; 0.0066 in [16]; 0.0756 in experiment [17]; 0.416 in experiment [18]. The composite z-score worked out at 0.01 in [19] and 0.184 in experiment [20]. The z-score in [7] was 0.306; in [10], -1.66 (inactive); in [12], -1.62 (inactive); in [13], 0.786 (inactive); in [14], 0.913 (inactive); in experiment [15], -1.39 (inactive).

Turning to `CC(C)C[C@@H]1NC(=O)[C@H]2C[C@@H](C(=O)NCCCCCCNC(=O)CS)[C@@H](c3cccc(OCCO)c3)N2C1=O`, the composite z-score in experiment [1] was 1.19; in experiment [2], 1.21; in experiment [3], 0.236; in experiment [4], 0.855; in experiment [5] it was 1.43; in experiment [6] it was 1.64. Further, the composite z-score in [8] came out at 1.57; in experiment [9], 0.96; in experiment [11] it was 1.35; in experiment [16] it was 0.357; in experiment [17], 0.0574; in experiment [18], 1.53. For the same compound, the composite z-score in experiment [19] came to 1.67; in experiment [20], 2.13. For the same compound, the z-score is 1 in experiment [7]; -1.05 (inactive) in experiment [10]; 0.263 (inactive) in experiment [12]; -0.436 (inactive) in [13]; -1.49 (inactive) in experiment [14]; -1.47 (inactive) in experiment [15].

Regarding `O=C1O[C@H](c2ccccc2)[C@H](c2ccccc2)N2[C@H]1[C@@H](C(=O)N1CCN(c3ncccn3)CC1)[C@]1(C(=O)Nc3ccccc31)[C@H]2c1ccc(OCCO)cc1`, the composite z-score in experiment [1] is 1.39; in experiment [2], 1.19; in [3] it was 0.429; in experiment [4], -0.206; in experiment [5], 1.34; in experiment [6], 1.43. Moreover, the composite z-score in experiment [8] was 1.12; in experiment [9], 0.0522; in experiment [11], 0.505; in experiment [16] it was -0.0363; in experiment [17] it was 0.0588; in experiment [18], 1.43. The values for the composite z-score in [19] and in experiment [20] were 0.36 and 1.98, respectively. Also, the z-score was -0.442 in experiment [7]; 0.546 (inactive) in experiment [10]; -5.5 (inactive) in experiment [12]; -2.01 (inactive) in experiment [13]; -0.528 (inactive) in experiment [14]; -0.222 (inactive) in experiment [15].
